Results from PubChem BioAssay AID1159580 (chemical genetic matrix, 2015).
Where “and” joins values, the source holds several entries; their conditions need not be identical. Equal entries are not always repeated. About 2,000 (36%) of roughly 5,500 compounds were called active. Not shown: some 18% with an inconclusive outcome. Rule as the data show it: active = normalized growth mostly below about 0.91 (no sharp cut-off); inconclusive = no clear call, values can overlap the other calls; inactive = mostly above about 0.92. The list shows a part of the results.

Test: chemical genetic growth profiling, strain panel (AID 1159580);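 also: tested at 20 µM; growth read once vehicle control cultures reached saturation at 30 °C; 1 = growth at the plate median or of vehicle wells; lower values mean less growth of the strain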
Settings: S. cerevisiae deletion strains, growth OD

Measured: normalized growth

O=C1O[C@H](C(O)CO)C(O)=C1O (some centres undefined)
inactive: locus YAL021C, strain ccr4, active compounds read low 0.975 | locus YAL026C, strain drs2, active compounds read low 0.974 | locus YAL030W, strain snc1, active compounds read low 0.988 | locus YBL061C, strain skt5, active compounds read low 0.984 | locus YBR009C, strain hhf1, active compounds read low 0.992 | locus YBR021W, strain FUR4, active compounds read low 0.976 | locus YBR023C, strain chs3, active compounds read low 0.978 | locus YBR171W, strain sec66, active compounds read low 0.983 | locus YBR229C, strain ROT2, active compounds read low 0.991 | locus YBR231C, strain swc5, active compounds read low 1.01 | locus YBR279W, strain paf1, active compounds read low 0.986 | locus YCL011C, strain gbp2, active compounds read low 0.989 | locus YCL016C, strain dcc1, active compounds read low 0.986 | locus YCL029C, strain bik1, active compounds read low 0.96 | locus YCL061C, strain MRC1, active compounds read low 0.975 | locus YCL069W, strain vba3, active compounds read low 0.997 | locus YCR088W, strain abp1, active compounds read low 0.985 | locus YDL005C, strain med2, active compounds read low 0.983 | locus YDL035C, strain GPR1, active compounds read low 1.03 | locus YDL040C, strain nat1, active compounds read low 0.987 | locus YDL074C, strain BRE1, active compounds read low 0.997 | locus YDL101C, strain DUN1, active compounds read low 0.993 | locus YDL185W, strain tfp1, active compounds read low 0.973 | locus YDL192W, strain arf1, active compounds read low 0.977 | locus YDR001C, strain nth1, active compounds read low 0.99 | locus YDR069C, strain doa4, active compounds read low 0.991 | locus YDR101C, strain arx1, active compounds read low 0.954 | locus YDR137W, strain rgp1, active compounds read low 0.971 | locus YDR159W, strain sac3, active compounds read low 0.984 | locus YDR162C, strain NBP2, active compounds read low 1.01 | locus YDR195W, strain ref2 0.991 | locus YDR297W, strain sur2, active compounds read low 0.992 | locus YDR318W, strain mcm21, active compounds read low 1 | locus YDR334W, strain swr1, active compounds read low 0.979 | locus YDR335W, strain msn5, active compounds read low 0.993 | locus YDR388W, active compounds read low 0.977 | locus YDR392W, strain spt3, active compounds read low 0.916 | locus YDR502C, strain sam2, active compounds read low 0.996 | locus YEL003W, strain gim4, active compounds read low 1 | locus YEL037C, strain rad23, active compounds read low 0.988 | locus YEL061C, strain CIN8 (second series), active compounds read low 0.989 | locus YEL061C, strain CIN8, active compounds read low 1.02 | locus YER015W, strain faa2, active compounds read low 0.971 | locus YER016W, strain bim1, active compounds read low 0.997 | locus YER110C, active compounds read low 0.974 | locus YER111C, strain swi4, active compounds read low 0.983 | locus YER155C, strain BEM2 (second series), active compounds read low 0.992 | locus YER155C, strain BEM2, active compounds read low 0.976 | locus YER167W, strain BCK2, active compounds read low 1 | locus YFR010W, strain ubp6, active compounds read low 0.975 | locus YGL078C, strain dbp3, active compounds read low 0.964 | locus YGL086W, strain mad1, active compounds read low 0.957 | locus YGL167C, strain pmr1, active compounds read low 0.984 | locus YGL173C, strain kem1, active compounds read low 0.982 | locus YGL227W, strain vid30, active compounds read low 0.992 | locus YGL240W, strain doc1, active compounds read low 0.986 | locus YGL248W, strain PDE1, active compounds read low 0.997 | locus YGL253W, strain hxk2, active compounds read low 0.992 | locus YGR135W, strain pre9, active compounds read low 1.01 | locus YGR229C, strain SMI1, active compounds read low 1.01 | locus YGR252W, strain gcn5, active compounds read low 1.06 | locus YHR013C, strain ard1, active compounds read low 0.957 | locus YHR027C, strain rpn1, active compounds read low 1.01 | locus YHR030C, strain SLT2, active compounds read low 0.991 and 0.989 | locus YHR079C, strain IRE1 (second series), active compounds read low 0.984 | locus YHR079C, strain IRE1, active compounds read low 1 | locus YHR094C, strain hxt1, active compounds read low 0.976 | locus YHR129C, strain ARP1, active compounds read low 1 | locus YHR142W, strain chs7, active compounds read low 0.979 | locus YHR200W, strain rpn10, active compounds read low 0.982 | locus YIL066C, strain RNR3, active compounds read low 0.987 | locus YIL073C, strain SPO22, active compounds read low 0.997 | locus YIL125W, strain kgd1, active compounds read low 0.967 | locus YIR030C, strain dcg1, active compounds read low 0.978 | locus YJL092W, strain hpr5, active compounds read low 0.988 | locus YJL095W, strain BCK1 (second series), active compounds read low 0.991 | locus YJL095W, strain BCK1, active compounds read low 1.02 and 0.983 | locus YJL115W, strain asf1, active compounds read low 0.987 | locus YJL129C, strain trk1, active compounds read low 0.992 | locus YJL134W, strain LCB3, active compounds read low 0.987 | locus YJL154C, strain vps35, active compounds read low 1 | locus YJL164C, strain tpk1, active compounds read low 0.969 | locus YJL166W, strain qcr8, active compounds read low 0.97 | locus YJL168C, strain set2, active compounds read low 0.979 | locus YJL187C, strain SWE1 (second series), active compounds read low 0.999 | locus YJL187C, strain SWE1, active compounds read low 0.986 | locus YJR043C, strain POL32, active compounds read low 0.999 | locus YJR066W, strain TOR1, active compounds read low 0.943 | locus YKL009W, strain mrt4, active compounds read low 1.01 | locus YKL068W, active compounds read low 0.992 | locus YKL085W, strain MDH1 (second series), active compounds read low 0.992 | locus YKL085W, strain MDH1, active compounds read low 0.992 | locus YKL160W, strain elf1, active compounds read low 0.971 | locus YKR001C, strain vps1, active compounds read low 0.949 | locus YKR026C, strain gcn3, active compounds read low 0.99 | locus YKR091W, strain srl3, active compounds read low 0.986 | locus YLL001W, strain dnm1, active compounds read low 0.987 | locus YLL026W, active compounds read low 0.998 | locus YLL041C, strain sdh2, active compounds read low 0.988 | locus YLR027C, strain aat2, active compounds read low 0.99 | locus YLR039C, strain RIC1, active compounds read low 1.03 | locus YLR058C, strain SHM2, active compounds read low 1.01 | locus YLR102C, strain apc9, active compounds read low 0.98 | locus YLR113W, strain HOG1, active compounds read low 0.974 | locus YLR221C, strain rsa3, active compounds read low 0.975 | locus YLR258W, strain gsy2, active compounds read low 0.99 | locus YLR262C, strain YPT6 (second series), active compounds read low 0.952 | locus YLR262C, strain YPT6, active compounds read low 1.04 | locus YLR268W, strain sec22, active compounds read low 0.933 | locus YLR320W, strain mms22, active compounds read low 0.975 | locus YLR330W, strain CHS5, active compounds read low 0.99 | locus YLR342W, strain FKS1 (second series), active compounds read low 0.989 | locus YLR342W, strain FKS1, active compounds read low 0.98 | locus YLR357W, strain rsc2, active compounds read low 0.952 | locus YLR370C, strain arc18, active compounds read low 0.986 | locus YLR371W, strain rom2, active compounds read low 0.959 | locus YLR384C, strain iki3, active compounds read low 0.971 | locus YLR418C, strain cdc73, active compounds read low 1.02 | locus YML016C, strain PPZ1, active compounds read low 0.958 | locus YML032C, strain rad52, active compounds read low 1.02 | locus YML120C, strain ndi1, active compounds read low 0.978 | locus YML124C, strain tub3, active compounds read low 0.972 | locus YMR058W, strain fet3, active compounds read low 0.99 | locus YMR078C, strain ctf18, active compounds read low 0.961 | locus YMR125W, strain sto1, active compounds read low 0.979 | locus YMR129W, active compounds read low 0.996 | locus YMR205C, strain PFK2, active compounds read low 0.963 | locus YMR223W, strain ubp8, active compounds read low 0.982 | locus YMR231W, strain pep5, active compounds read low 0.986 | locus YMR307W, strain GAS1, active compounds read low 1.01 | locus YNL067W, strain RPL9B, active compounds read low 1 | locus YNL071W, strain lat1, active compounds read low 0.986 | locus YNL128W, strain TEP1, active compounds read low 0.988 | locus YNL183C, strain NPR1, active compounds read low 0.932 | locus YNL209W, strain ssb2, active compounds read low 0.998 | locus YNL233W, strain BNI4, active compounds read low 0.993 | locus YNL248C, strain rpa49, active compounds read low 0.983 | locus YNL250W, strain rad50, active compounds read low 0.962 | locus YNL271C, strain bni1, active compounds read low 0.966 | locus YNL298W, strain CLA4, active compounds read low 0.979 | locus YNL307C, strain MCK1, active compounds read low 0.965 | locus YNL322C, strain KRE1 (second series), active compounds read low 0.984 | locus YNL322C, strain KRE1, active compounds read low 0.995 | locus YNR049C, strain mso1, active compounds read low 0.986 | locus YNR052C, strain pop2, active compounds read low 0.985 | locus YOL006C, strain TOP1, active compounds read low 0.979 | locus YOL012C, strain htz1 1.07 | locus YOL147C, strain pex11, active compounds read low 0.982 | locus YOR001W, strain rrp6, active compounds read low 0.989 | locus YOR061W, strain CKA2, active compounds read low 0.992 | locus YOR069W, strain VPS5, active compounds read low 0.991 | locus YOR070C, strain gyp1, active compounds read low 0.989 | locus YOR080W, strain dia2, active compounds read low 0.981 | locus YOR083W, strain WHI5, active compounds read low 0.973 | locus YOR106W, strain vam3, active compounds read low 0.962 | locus YOR136W, strain idh2, active compounds read low 0.96 | locus YOR144C, strain elg1, active compounds read low 0.974 | locus YOR184W, strain ser1, active compounds read low 0.991 | locus YOR231W, strain MKK1, active compounds read low 0.965 | locus YOR265W, strain rbl2, active compounds read low 0.984 | locus YOR270C, strain vph1, active compounds read low 0.987 | locus YOR290C, strain snf2, active compounds read low 0.953 | locus YOR316C, strain cot1, active compounds read low 0.976 | locus YPL051W, strain arl3, active compounds read low 0.977 | locus YPL078C, strain atp4, active compounds read low 0.979 | locus YPL106C, strain sse1, active compounds read low 0.93 | locus YPL240C, strain hsp82, active compounds read low 0.995 | locus YPL241C, strain CIN2, active compounds read low 0.993 | locus YPL256C, strain CLN2, active compounds read low 1 | locus YPR119W, strain clb2, active compounds read low 0.976 | locus YPR141C, strain kar3, active compounds read low 0.973 | locus YPR163C, strain tif3, active compounds read low 0.975 | locus YPR167C, strain met16, active compounds read low 0.998 | strain wtn01, active compounds read low 0.932
